This is one part of a sample in which hits are shown more often than they occur.
CHX counter = Cycloheximide Counterscreen for Small Molecule Inhibitors of Shiga Toxin. cell reporter, cycloheximide protein synthesis inhibition counterscreen. max response, %. 12% of 300,000 active. AID 2314, 2010; in the data active = max response mostly above about 13%, no sharp cut-off; inactive = mostly below about 14%; note: read at 38.3 µM for the half of the compounds with a filed dose; 0% is about no effect
AmpC detergent = qHTS Inhibitors of AmpC Beta-Lactamase (assay with detergent) | 0.041% of 370,000 active | AmpC hydrolysis of nitrocefin, absorbance 480 nm, 0.01% Triton | P00811 | Potency, µM (highest dose often 114 µM), for the others: at the highest dose activity change, negative = inhibition, actives largely listed as inhibitors;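 note: potency is the fitted concentration of half-maximal effect; 0% = no-compound wells and -100% = no-enzyme wells; nearly all actives have a fitted effect of over 25% in size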
Target sequence (P00811 whole entry, looked up): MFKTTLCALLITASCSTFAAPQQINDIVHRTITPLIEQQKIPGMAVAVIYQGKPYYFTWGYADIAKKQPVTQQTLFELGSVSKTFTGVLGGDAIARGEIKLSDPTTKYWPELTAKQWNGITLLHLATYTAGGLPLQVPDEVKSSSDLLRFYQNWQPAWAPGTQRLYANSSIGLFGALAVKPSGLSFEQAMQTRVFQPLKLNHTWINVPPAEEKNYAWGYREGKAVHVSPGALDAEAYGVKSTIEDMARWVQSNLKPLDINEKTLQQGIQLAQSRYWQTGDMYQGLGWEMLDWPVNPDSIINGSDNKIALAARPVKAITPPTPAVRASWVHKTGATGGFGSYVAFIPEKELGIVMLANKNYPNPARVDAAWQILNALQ
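20 mM phosphate pH 7.0 + 0.01% (detergent screen) or 0.0001% Triton X-100; 5.3 nM AmpC reagent; cpd preinc 15 min RT; nitrocefin (800 uM stock) to start; A480 q20 s × 4 min; Activity was normalised to no-enzyme and no-compound control wells.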
AmpC no deterg = qHTS Inhibitors of AmpC Beta-Lactamase (assay without detergent) | AmpC nitrocefin hydrolysis, absorbance 480 nm, 0.0001% Triton | P00811 | 0.52% of 330,000 active | AID 485341, 2010 | Potency, µM (titrated, usually from 57.1 µM), for inactives: top-dose activity change, negative = inhibition, hits mostly inhibitors;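 note: potency is the fitted concentration of half-maximal effect; plate controls were no compound for no effect and no enzyme for full effect; nearly all actives have a fitted effect of over 20% in size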
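AmpC (5.3 nM in the dispensed reagent) in 20 mM phosphate pH 7.0 with 0.01% (detergent screen) or 0.0001% Triton X-100 was preincubated with compounds for 15 min at room temperature. Nitrocefin was then added from an 800 uM solution, and hydrolysis was followed at 480 nm.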
SARS PLP yeast = qHTS of Yeast-based Assay for SARS-CoV PLP. S. cerevisiae expressing SARS-CoV PLpro, growth rescue. Potency, µM (series often up to 32.9 µM), for inactives: top-dose activity, positive = growth rescue, most hits filed as activators. 0.19% of 330,000 active; calls by dose curve; note: potency is the fitted concentration of half-maximal effect; 0% is about no effect; nearly all actives have a fitted effect of over 55% in size
Shiga toxin inh = A qHTS for Small Molecule Inhibitors of Shiga Toxin; Vero cells, Shiga toxin protein synthesis inhibition reporter; inhibition, % at 38.7 µM; 9.2% of 290,000 active; in the data active = inhibition mostly above about 28%, no sharp cut-off; inactive = mostly below about 43%; note: 0% is about no effect
AMA1 RON2 block = qHTS for Inhibitors of AMA1-RON; Towards Development of Antimalarial Drug Lead: Primary Screen. Plasmodium falciparum AMA1 (3D7) - RON2 peptide interaction. AlphaScreen AMA1-biotinylated RON2 peptide binding. Potency, µM (doses to about 58.2 µM), without a hit: at the highest dose activity change, negative = inhibition, usual class: inhibitors. 0.2% of 360,000 active. AID 720542, 2013;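 note: potency is the fitted concentration of half-maximal effect; 0% = vehicle wells and -100% = peptide control; nearly all actives have a fitted effect of over 45% in size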
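AMA1 (3D7) with his tag at 25 nM final met compounds first, then biotinylated RON2 peptide at 25 nM; detection used donor plus acceptor beads, 10 µg/mL apiece, read by AlphaScreen after 30 min at room temperature.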
* = called active by the depositor; ? = inconclusive; . = no result given; + = active, no number; [ ] = remark or other dose. Unless noted, calls come from the whole dose curve; as a rule, active = well fitted curve in the direction sought with a large enough effect; inconclusive = small, poorly fitted or top-dose-only effect, or another doubt; inactive = no such curve, though single readings can be large; an effect the other way counts as inactive or inconclusive.

SMILES	CHX counter	AmpC detergent	AmpC no deterg	SARS PLP yeast	Shiga toxin inh	AMA1 RON2 block
CC(C)C(=O)Nc1nnc(S(=O)(=O)N2CCCc3ccccc32)s1	1	-12%	-7%	6%	1	-7%
CN1C(=O)NC(c2cccc(O)c2)C(C(=O)c2cccs2)C1(O)C(F)(F)F (stereo not given)	57*	6%	-5%	-3%	85*	-3%
Cc1ccc(N2C(=O)c3ccccc3C2C(=O)c2cc(C)ccc2O)cc1 (stereo not given)	40*	-5%	-9%	-14%	+	-3%
CC1(C)CNC(=S)N1Cc1ccccc1	.	.	.	.	.	-7%
Cc1ccc2cc3cc(C(=O)NC4CC4)oc3nc2c1	26*	8%	-18%	-4%	30	-2%
N/C(=N\OC(=O)c1cccc2ccccc12)c1ccccn1	57*	3%	-29%	-5%	95*	28%
Clc1ccc(-c2csc(Nc3ccccc3)[n+]2Cc2ccco2)c(Cl)c1	48*	5%	-30%	-14%	110*	?
COc1cc(S(=O)(=O)N2CCN=C2c2ccccc2)ccc1F	0	-4%	-3%	-2%	-12	-4%
CCc1ccccc1N1C(=O)/C(=C/c2ccc(N3CCN(C)CC3)o2)C(=O)NC1=S	-1	?	-15%	-2%	-5	-2%
O=C(NCCNC(=O)c1ccc(Br)o1)c1ccc(Br)o1	18	4%	3%	15%	7	-2%
CCN(CC)S(=O)(=O)c1ccc(/C=C/C(=O)OCC(=O)Nc2ccc(C(N)=O)cc2)cc1	5	8%	-26%	2%	13	5%
CCC(C)NC(=O)c1ccc2c(c1)S(=O)(=O)c1ccccc1C2=O (stereo not given)	32*	4%	-12%	0%	14*	-2%
Cn1ccc(C(=O)Nc2sc3c(c2C#N)CCC3)n1	16*	0%	-28%	-5%	12	2%
CCNc1nc(NC(C)C)nc(N(C#N)CC(=O)OC)n1	-3	1%	-23%	2%	-5	1%
COc1cccc(CNC(=O)Cn2c(=O)cc(C)c3c(C)nn(C)c32)c1OC	.	14%	.	.	.	.
CCOc1ncccc1C(=O)OCc1ccc(C(=O)OC)o1	5	-8%	8%	5%	-9	7%
CCOc1ccc(CN(C)C(=O)CCc2ccc(S(=O)(=O)N3CCCCCC3)cc2)cc1	.	?	66%	2%	.	14%
CCCc1c(C)c2cccc(C)c2[nH]c1=O	-1	-7%	-14%	6%	15	-3%
Cc1cccc(C(=O)NC(=S)Nc2ccc3[nH]c(=O)[nH]c3c2)c1	16*	-8%	-40%	-1%	18	66%
O=C(OCc1cc(=O)n2c(n1)sc1ccccc12)c1ccc(O)cc1O	1	?	-21%	0%	18	36%
COc1ccc(N2C(=O)c3ccccc3NC23CCCCC3)cc1	26*	-19%	-23%	0%	52	-3%
CCc1nnc(NC(=O)CSc2nnc(CNC(=O)c3cc(OC)c(OC)c(OC)c3)o2)s1	17	3%	-11%	-1%	96*	120%
Nc1nc(-c2ccc(Cl)cc2)c(N=Nc2ccc(S(=O)(=O)N3CCOCC3)cc2)s1	-1	-11%	-28%	1%	-7	-8%
O=C(c1cc2ccccc2oc1=O)N(Cc1ccccc1)C1CCS(=O)(=O)C1 (stereo not given)	40*	2%	7%	-5%	+	-13%
CCc1c(C(=O)Nc2cc(C)ccc2OC)[nH]c(C)c1C(C)=O	-2	-1%	-26%	1%	-8	33%
SMILES	CHX counter	AmpC detergent	AmpC no deterg	SARS PLP yeast	Shiga toxin inh	AMA1 RON2 block
COc1ccc2nc(N3C(=O)/C(=C/c4ccccc4)NC3=S)sc2c1	3	?	?	-4%	16	50%
Cc1nc(C)c(-c2ccc(SCC(=O)Nc3ccccc3)nn2)s1	3	4%	20%	1%	-9	0%
CCOC(=O)c1cnc2c(cnn2C)c1NCCCN(C)C	-3	2%	-23%	8%	-6	0%
O=C(NNC(=S)NC(=O)c1ccccc1[N+](=O)[O-])c1ccccc1O	-2	4%	-23%	5%	15	0.71µM*
CC(C)c1ccc(CNc2ccc([N+](=O)[O-])cn2)cc1	55*	9%	-28%	-14%	74*	-6%
Cc1noc(C)c1S(=O)(=O)Nc1cccc(C(F)(F)F)c1	-3	0%	-3%	27%	-9	-7%
O=C(NCC1CCCO1)c1onc(CSc2ccc(Cl)cc2)c1C(=O)O (stereo not given)	-4	-4%	-10%	0%	-4	3%
O=C(N/N=C/c1ccc([N+](=O)[O-])cc1)c1cccs1	34*	?	-39%	0%	31	-7%
COc1ccc2oc(C(=O)OCC(=O)N3CC(C)CC(C)C3)c(C)c2c1 (stereo not given)	.	?	23%	-16%	.	-8%
COc1ccccc1CNc1cc(-c2ccccc2)ccc1OC	6	-20%	-39%	-3%	-9	?
COc1ccc(/C=N/NC(=O)CNc2n[nH]c(=O)[nH]c2=O)cc1OC	-4	-2%	-4%	27%	-5	1%
Cc1ccc(C)c(/C=N/Nc2ccccn2)c1	20*	?	-24%	1%	53*	-11%
O=C(O)CCc1ccc(-c2ccccc2)n1-c1cccc(C(=O)O)c1	131*	7%	-24%	-1%	174*	3%
O=C1c2ccccc2-c2cc3ccccc3cc21	.	.	.	.	.	20%
Cc1cc(C(=O)COc2ccc([N+](=O)[O-])cc2)c(C)n1C1CC1	16*	-8%	-4%	0%	36*	-18%
Cc1cc(C(=O)COC(=O)CC2Sc3ccccc3NC2=O)c(C)n1-c1ccccc1 (stereo not given)	66*	0%	-28%	?	50*	-16%
O=C(NCC(c1ccco1)N1CCc2ccccc21)C(=O)Nc1ccccc1 (stereo not given)	.	?	10µM*	5%	.	-6%
Cc1c(CC(=O)NCCCC(=O)O)c(=O)oc2cc3c(cc12)CCC(C)(C)O3	-2	-3%	-18%	1%	-2	-5%
CSc1nc(-c2cccs2)c(C#N)c(=O)[nH]1	8.9*	3%	-31%	1%	26	7%
O=C(Nc1ccc(Cl)cc1)N1CCN(c2ncccn2)CC1	20*	1%	-17%	-1%	46	-7%
FC(F)(F)c1ccccc1-c1nc(-c2ccncc2)no1	40*	2%	11%	-3%	47*	5%
CC(=O)CCSc1nnc(-c2cccc(S(=O)(=O)N3CCOCC3)c2)o1	.	?	?	4%	.	-19%
CCCCCC(=O)NC(=S)Nc1cccc(-c2nc3ncccc3o2)c1	-3	-5%	-19%	2%	6	9%
Cc1ccc(S(=O)(=O)N(Cc2ccccc2)c2ccccc2C(=O)NCc2ccco2)cc1	25*	3%	-2%	-21%	31	-12%
